Compound activity from PubChem.
HT1080NT lethal – qHTS for induction of synthetic lethality in tumor cells producing 2HG: qHTS for the HT-1080-NT fibrosarcoma cell line; HT-1080-NT fibrosarcoma viability, CellTiter-Glo ATP luminescence, 48 h; Potency, µM (doses to about 46.1 µM), for the others: top-dose activity, negative = less viability, hits mostly cytotoxic; hit rate 1.6% among 360,000;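 further: NT is the 2HG producing partner of a matched IDH1 knockdown line; 0% = DMSO-treated cells and -100% = media-only wells without cells; nearly all actives have a fitted effect of over 55% in size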
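Read-out is CellTiter-Glo luminescence after 10 minutes at room temperature, following 48 hours' compound treatment of HT-1080-NT cells (750 cells/well, RPMI, 5% FBS, 37 degrees C).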
TGFb inhibitor – qHTS for Inhibitors of TGF-b; HepG2 CAGA-GFP TGF-b/SMAD3 reporter, GFP fluorescence, 18 h; TGF-beta stimulated, 500 pg/mL final; Potency, µM (titrated, usually from 46.1 µM), without a hit: at the highest dose activity, negative = inhibition, most hits filed as inhibitors; hit rate 1.2% among 410,000; further: on the % scale 0 is the no-effect control and ±100 the full control effect; nearly all actives have a fitted effect of over 65% in size
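Smad-responsive CAGA-GFP expression was quantified in HEPG2 cells exposed to compounds and 500 pg/mL final TGF-beta for 18 h at 37 degrees C; unstimulated wells defined full inhibition.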
DT40 TDP1 CPT – qHTS for Inhibitors of human tyrosyl-DNA phosphodiesterase 1 (TDP1): qHTS in cells in presence of CPT. Potency, µM (titrated, usually from 46.2 µM), for the others: at the highest dose activity change, negative = growth inhibition, hits mostly inhibitors. AID 686979, 2013. chicken DT40 Tdp1-/-;hTDP1 cells + 20 nM CPT, ATP luminescence, 48 h. hit rate 12% among 420,000; further: on the % scale 0 is the no-effect control and ±100 the full control effect; nearly all actives have a fitted effect of over 55% in size
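Chicken DT40 Tdp1-/- cells complemented with human TDP1, 400 cells/well, exposed to compounds plus 20 nM camptothecin for at least 48 h at 37 C; viability read as ATP content by CellTiter-Glo luminescence.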
DT40 TDP1 no CPT – qHTS for Inhibitors of human tyrosyl-DNA phosphodiesterase 1 (TDP1): qHTS in cells in absence of CPT; DT40 Tdp1-/- hTDP1 cells, no CPT, ATP luminescence, 48 h; Potency, µM (highest dose often 46.2 µM), for the others: at the highest dose activity change, negative = growth inhibition, actives largely listed as inhibitors; hit rate 15% among 420,000; further: on the % scale 0 is the no-effect control and ±100 the full control effect; nearly all actives have a fitted effect of over 55% in size
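Compound effects on proliferation are scored in DT40 Tdp1-/-;hTDP1 cells in the absence of CPT. ATP levels (CellTiter-Glo luminescence) are recorded after a ≥48 hr, 37 °C incubation.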
HT1080 IDH1KD tx – qHTS for induction of synthetic lethality in tumor cells producing 2HG: qHTS for the HT-1080-IDH1KD cell line | Potency, µM (top dose mostly 46.1 µM), without a hit: at the top dose activity, negative = toxicity, hits mostly cytotoxic | hit rate 2% among 360,000 | HT-1080 IDH1 knockdown viability, ATP luminescence, 48 h;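 further: 0% = DMSO wells and -100% = cell-free medium wells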
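After a 2 h attachment period, IDH1KD HT-1080 cells took pin-transferred compound for 48 h at 37 °C; ATP-based luminescence after 10 min room-temperature reagent incubation reported viability.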
HepG2 viability – qHTS for Inhibitors of TGF-b: Cytotox Counterscreen; HepG2 CAGA-GFP viability, ATP luminescence, 18 h; Potency, µM (top dose mostly 46.1 µM), for inactives: at the highest dose activity change, negative = cytotoxicity, hits mostly cytotoxic; hit rate 0.76% among 410,000; AID 588856, 2011
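HepG2 CAGA-GFP cells (1000/well, DMEM with 1% FBS) received compound, then TGF-beta at 500 pg/mL final, and were incubated 18 hours at 37 degrees C. Viability was read by CellTiter-Glo luminescence. Media-only wells were set as complete cell-killing and DMSO as no toxicity.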
* hit, by the source's call; [ ] = dose if it differs, or a comment. Shown are actives, neighbours in structure and some others; about 17% of the full set was active somewhere. The call rests on the fitted dose curve; in most records, active means well fitted curve in the direction sought with a large enough effect; inconclusive means small, poorly fitted or top-dose-only effect, or another doubt; inactive means no such curve, though single readings can be large; an effect the other way counts as inactive or inconclusive. Potency means the concentration at half of the fitted maximal effect.

Screening CCN1CCN(Cc2nc3cc(NC(=O)COc4ccc([N+](=O)[O-])cc4)ccc3n2C)CC1 returned HT1080NT lethal -8%, TGFb inhibitor 2%, DT40 TDP1 CPT inconclusive, DT40 TDP1 no CPT -12%, HT1080 IDH1KD tx -1% and HepG2 viability -8%.
Screening Cc1cccc(NC(=O)c2cc3c(=O)n4cccc(C)c4nc3s2)c1C returned TGFb inhibitor -13%, DT40 TDP1 CPT 1.8µM*, DT40 TDP1 no CPT 2.3µM* and HepG2 viability -41%.
`Cc1ccc(Nc2c(-c3ccc(N(C)C)cc3)nc3ncccn23)cc1` gave HT1080NT lethal 26%, TGFb inhibitor 18%, DT40 TDP1 CPT inconclusive, DT40 TDP1 no CPT inconclusive, HT1080 IDH1KD tx 17% and HepG2 viability 16%.
`O=C(NC(=O)c1ccccc1F)Nc1nc(-c2cccs2)cc(C(F)(F)F)n1` gave HT1080NT lethal 8%, TGFb inhibitor -24%, DT40 TDP1 CPT 23µM*, DT40 TDP1 no CPT inconclusive, HT1080 IDH1KD tx 0% and HepG2 viability -10%.
COc1ccc(N(CC(=O)Nc2cc(Cl)ccc2OC)S(=O)(=O)c2c(C)noc2C)cc1 was read as HT1080NT lethal inconclusive, TGFb inhibitor 0%, DT40 TDP1 CPT 3.3µM*, DT40 TDP1 no CPT 4.1µM*, HT1080 IDH1KD tx 12µM* and HepG2 viability -27%.
Screening CCN(CC)CCN(Cc1cc2cc(C)ccc2[nH]c1=O)C(=O)Nc1ccccc1OC returned HT1080NT lethal -27%, TGFb inhibitor 5%, DT40 TDP1 CPT inconclusive, DT40 TDP1 no CPT inconclusive, HT1080 IDH1KD tx -25% and HepG2 viability -31%.
COC(=O)c1ccccc1NC(=O)c1noc2c1CSc1ccccc1-2 was read as TGFb inhibitor 0%, DT40 TDP1 CPT 27%, DT40 TDP1 no CPT 19% and HepG2 viability -13%.
Screening CS(=O)(=O)NCCCc1ccccc1 returned HT1080NT lethal 6%, TGFb inhibitor 7%, DT40 TDP1 CPT 4%, DT40 TDP1 no CPT 2%, HT1080 IDH1KD tx 7% and HepG2 viability 1%.
CCNC(=S)N/N=C/c1cc(Br)cc(Br)c1OC was read as HT1080NT lethal 4.5µM*, TGFb inhibitor 1%, DT40 TDP1 CPT 5.2µM*, DT40 TDP1 no CPT 6.5µM*, HT1080 IDH1KD tx 4µM* and HepG2 viability -19%.
For Cc1ccc(OCCCn2ccnc2)cc1C the results were HT1080NT lethal 1%, TGFb inhibitor -4%, DT40 TDP1 CPT inconclusive, DT40 TDP1 no CPT 18µM*, HT1080 IDH1KD tx 3% and HepG2 viability 0%.
For O=C(O)CCn1cc(/C=C2\NC(=S)N(c3ccccc3)C2=O)c(-c2ccc(Br)cc2)n1 the results were HT1080NT lethal 3%, TGFb inhibitor -4%, DT40 TDP1 CPT -1%, DT40 TDP1 no CPT 7%, HT1080 IDH1KD tx 4% and HepG2 viability 0%.
Screening CNC(=O)[C@@H]1C[C@H](Sc2nc3ccccc3[nH]2)CN1Cc1cccc(C(F)(F)F)c1 returned DT40 TDP1 CPT -24% and DT40 TDP1 no CPT -21%.
`COC(=O)Nc1nc(-c2ccccc2)c(C(=O)c2ccc(Cl)cc2)s1` gave HT1080NT lethal inconclusive, TGFb inhibitor inconclusive, DT40 TDP1 CPT 0.58µM*, DT40 TDP1 no CPT 0.65µM*, HT1080 IDH1KD tx inconclusive and HepG2 viability 7%.
`CCCNC(=S)Nc1ccc(Oc2ccccc2)cc1` gave HT1080NT lethal 16µM*, TGFb inhibitor -3%, DT40 TDP1 CPT inconclusive, DT40 TDP1 no CPT 16µM*, HT1080 IDH1KD tx 14µM* and HepG2 viability -33%.
`CC(Nc1ccccc1N1CCCCC1)C(=O)N1CCc2ccccc21` (centres undefined) gave HT1080NT lethal 16%, TGFb inhibitor -8%, DT40 TDP1 CPT inconclusive, DT40 TDP1 no CPT 16µM*, HT1080 IDH1KD tx -9% and HepG2 viability 22%.
CCOc1ccccc1NC(=O)/C=C/C(N)=O was read as HT1080NT lethal inconclusive, TGFb inhibitor inconclusive, DT40 TDP1 CPT 4.1µM*, DT40 TDP1 no CPT 4.1µM*, HT1080 IDH1KD tx 2.8µM* and HepG2 viability -38%.
`C=C1c2cccc(C(F)(F)F)c2O[C@H](C(=O)OCC)[C@H]1OC` gave HT1080NT lethal 0%, TGFb inhibitor -6%, DT40 TDP1 CPT -5%, DT40 TDP1 no CPT 3%, HT1080 IDH1KD tx -2% and HepG2 viability -2%.
`CCc1ccccc1Nc1nn2c(=O)c3ccc(C(=O)NCCc4ccccc4)cc3nc2s1` gave TGFb inhibitor 0%, DT40 TDP1 CPT 10µM*, DT40 TDP1 no CPT 23µM* and HepG2 viability -10%.
Screening COc1cnc(-c2ccccn2)nc1Oc1c(C)cccc1C returned HT1080NT lethal -7%, TGFb inhibitor -19%, DT40 TDP1 CPT 3.3µM*, DT40 TDP1 no CPT 3.3µM*, HT1080 IDH1KD tx inconclusive and HepG2 viability -22%.
For COc1ccc(C(CCNCc2ccc(OC)c(OC)c2)c2ccc(F)cc2)cc1 (centres undefined) the results were HT1080NT lethal 7%, TGFb inhibitor 0%, DT40 TDP1 CPT 4%, DT40 TDP1 no CPT -7%, HT1080 IDH1KD tx 2% and HepG2 viability -24%.
CN1CCN(C(=O)c2ccccc2NC(=O)c2cccc(Cl)c2)CC1 was read as HT1080NT lethal 0%, TGFb inhibitor 1%, DT40 TDP1 CPT 13%, DT40 TDP1 no CPT -4%, HT1080 IDH1KD tx 5% and HepG2 viability -2%.
`CCOC(=O)c1c(C)oc2nc(C)nc(NCc3ccc(OC)cc3OC)c12` gave TGFb inhibitor 5%, DT40 TDP1 CPT inconclusive, DT40 TDP1 no CPT 13µM* and HepG2 viability -18%.
Cc1ccccc1N=Cc1cccc(O)c1O was read as HT1080NT lethal -13%, TGFb inhibitor 16µM*, DT40 TDP1 CPT inconclusive, DT40 TDP1 no CPT 10µM*, HT1080 IDH1KD tx 15µM* and HepG2 viability -56%.
For CCC(=O)Nc1sc2c(c1C(=O)OC)CCN(Cc1ccccc1)C2 the results were HT1080NT lethal 1%, TGFb inhibitor 0%, DT40 TDP1 CPT -22%, DT40 TDP1 no CPT -28%, HT1080 IDH1KD tx -5% and HepG2 viability -16%.
